Screens deposited in PubChem BioAssay by National Center for Advancing Translational Sciences (NCATS).
Epigenetic mod: qHTS Assay for Epigenetic Modulators; mouse C127i GFP locus derepression, cytometry, 30 h; Potency, µM (series often up to 46.1 µM), for the others: at the top dose GFP derepression (activation); 68,000 compounds, 0.09% hits; AID 597, 2007; also: % of control where 0% means no effect
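Read-out is the number of GFP-positive cells, scored as fluorescent objects 20 to 120 um wide, reflecting derepression of a silenced CMV-GFP reporter in murine C127i cells after 30 h compound exposure at 37 C.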
HBB splice mod: qHTS Assay for Modulators of Hemoglobin Beta Chain Splicing | HBB splicing reporter cell assay, activation; EGFP reporter with mutant IVS2-654 intron; response scale: normalised to 500 nM splice-correcting PNA | Potency, µM (top dose mostly 46.1 µM), inactives show top-dose activation, hits mostly activators | 65,000 compounds, 0.06% hits | AID 925, 2007; also: potency is read from the fitted curve at half-maximal effect; 0% is about no effect
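Compounds were applied for 2 days to HeLa EGFP-654 cells, 500/well in Optimem with 2% FCS. The reporter's EGFP is disrupted by mis-splicing of beta-globin intron IVS2-654. Readout: summed well GFP fluorescence from 488 nm laser scanning; reference was 500 nM antisense […] 654 PNA.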
Peg3 imprint: qHTS Assay for Compounds that Induce Erasure of Genomic Imprints | 110,000 compounds, 0.02% hits | mouse ES Peg3-LacZ reporter, beta-gal luminescence, 40 h | Potency, µM (top dose mostly 60.7 µM), for the others: at the top dose activity change, positive = activation, actives largely listed as activators; also: potency is read from the fitted curve at half-maximal effect
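Readout: BetaGlo luminescence (5 min, room temp) for LacZ from the normally silent maternal Peg3 allele in female Peg3LacZ-Neo ES cells. Cells 300/well, 40 h, 37C, 5% CO2. Data normalized per plate to negative controls.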
IkB signaling: IkB Signaling. Potency, µM (top dose mostly 57.1 µM), for inactives: top-dose IkBa stabilization activation. ABC-DLBCL IkBa-CBG/CBR dual luciferase ratio, 4 h; response scale: scaled: untreated 0%, proteasome inhibitor 100%. 110,000 compounds, 0.04% hits; active = well fitted curve in the direction sought with a large enough effect in the signal ratio, not every such curve was filed as active; inconclusive = small, poorly fitted or top-dose-only effect, or a change in a side signal; the % refers to the signal ratio;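 also: potency is read from the fitted curve at half-maximal effect; the direction sought is a rising ratio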
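Curves were fitted separately to fusion (green), unfused (red) and ratio luminescence, then classed by r2, magnitude and activity. Cells: OCI-Ly3, 4 h compound plus doxycycline at 37C; 10 uM MG-132 defined full response.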
CRE-bla Fsk: Cell signaling CRE-BLA (Fsk stim). CHO CRE-bla reporter (cAMP response element driving beta-lactamase), forskolin EC10, beta-lactamase ratio. Potency, µM (series often up to 38.2 µM), for inactives: at the highest dose activity change, negative = inhibition, hits mostly activators. 71,000 compounds, 2.5% hits; active = well fitted activation curve with a large enough effect in the signal ratio, with a control signal flat, not every such curve was filed as active; inconclusive = small, poorly fitted or top-dose-only effect, or effect the other way, or a change in a side signal; the % refers to the signal ratio; also: potency is read from the fitted curve at half-maximal effect; % of control where 0% means no effect
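CHO CRE-bla cells, overnight plating in Opti-MEM with 0.5% dialyzed FBS; cpd titration + EC10 NKH 477, 3 h 37 °C; CCF4 2 h RT; ex 405/em 460 vs 530 ratio → %Activity, AC50.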
Active calls of the source: *; ? = inconclusive; · = no result given; [ ] = another dose, or the depositor's remark. The entries come from a sample that favours hits as a whole. Unless noted, calls follow the shape of the dose curve; as a rule, active = well fitted curve in the direction sought with a large enough effect; inconclusive = small, poorly fitted or top-dose-only effect, or another doubt; inactive = no such curve, though single readings can be large; an effect the other way counts as inactive or inconclusive.

SMILES | Epigenetic mod | HBB splice mod | Peg3 imprint | IkB signaling | CRE-bla Fsk
COc1cc2oc(-c3ccccc3)cc(=O)c2cc1OC | -4.6%[9.22 µM] | · | -17.1% | -1.3%[11.4 µM] | 6.31µM*
CCC(C)NC(=O)c1cnn2c(C)c3c(nc12)CCCC3 (centres undefined) | 2.6% | 5.4% | -13.7% | -3.9% | 12.6µM*
CCOC(=O)N1CCC(N2Cc3cccc(C(=O)NCc4ccc(OC)cc4)c3C2=O)CC1 | 0.0% | 2.2% | -0.1% | 3.0% | ?
Cc1nc(NC2CCCCC2)c2nc(-c3ccccc3)n(CCCN(C)C)c2n1 | · | -1.0% | -10.1% | · | -1.3%
c1cnc(N2CCN(Cc3ccc4c(c3)OCO4)CC2)nc1 | -1.4% | 2.1%[20.6 µM] | -12.9% | 0.1% | -16.4%
N#Cc1ccccc1-c1ccc2ncnc(N3CCNCC3)c2c1 | 5.7%[9.22 µM] | 1.0% | ? | -1.6%[11.4 µM] | ?
COc1ccc(N2CCN(C(=O)c3cc4c(-c5ccc(Cl)cc5)nn(C)c4s3)CC2)cc1 | · | -0.7% | -13.8% | -0.5% | 9.5%
COc1ccc(-c2nc(C#N)c(NCc3ccc(C)cc3)o2)cc1OC | 2.9% | 0.1% | -7.8% | -1.2% | 5.01µM*
CCc1c(C)c(C#N)c2nc3ccccc3n2c1-n1nc(C)cc1C | 7.9%[20.6 µM] | · | · | · | ·
O=C(Nc1ccccc1F)c1nc(S(=O)(=O)Cc2ccccc2F)ncc1Cl | · | · | -35.6%[10.9 µM] | ? | ·
Cc1nc(SCn2nnc3ccccc3c2=O)nc(C)c1C | 1.0% | -1.0% | -11.1% | 0.8% | 12.6µM*
CCOc1ccc2c(c1)c(=O)c(C(=O)c1ccc(CC)cc1)cn2CC(=O)Nc1ccc2c(c1)OCCO2 | · | · | -14.3%[10.9 µM] | ? | ·
COc1cccc(CNCCSc2nnnn2C)c1OCc1ccccc1F | · | · | -5.4%[10.9 µM] | 0.0% | ·
CCn1c(=O)c(C)nn2c3ccccc3nc12 | 5.8% | 1.0%[0.369 µM] | -4.3% | 0.4% | 12.6µM*
CCOc1cc(-c2cc(-c3ccc(N)cc3)nc(N)c2C#N)ccc1O | -2.3% | 0.1%[57.5 µM] | -0.5% | ? | 2.51µM*
Cc1nc(N2CCC(C)CC2)c2oc3ccccc3c2n1 | 0.0% | 1.5%[57.5 µM] | -16.7% | 0.9% | ?
Cc1ccc2c(c1)c(C)c(C)n2CC(O)Cn1nc(C)c(Br)c1C (centres undefined) | 0.2% | 0.0% | -6.7% | -0.8% | 2µM*
CC(=O)N1CC2(CC2)CC1c1ccccc1 (centres undefined) | · | 1.8% | -8.7% | · | 3.16µM*
CCn1c(SCC(=O)c2c[nH]c3ccccc23)nnc1-c1cccs1 | 20µM* | ? | -27.4% | 4.0% | -1.1%
CCOC(=O)c1c(C)n(C)c2ccc(OCC(O)CN(CC)CC)cc12 (centres undefined) | 3.1% | -0.7% | 2.7% | -3.8% | 17.0%
CCOC(=O)Cc1csc(SCn2nnc3ccccc3c2=O)n1 | 0.0% | 1.0%[1.84 µM] | -15.2% | 3.0% | ?
COCCNC(=O)c1c(N)n(-c2cccc(C)c2)c2nc3ccccc3nc12 | -2.9% | 0.2% | -9.0% | -2.7% | 10µM*
CCCC(=O)c1c(NC(C)C)cc(C)oc1=O | 6.5% | 2.5% | -7.0% | -1.9% | 12.6µM*
Cc1cc(C(=O)OCn2nnc3ccccc3c2=O)c(C)n1-c1ccccc1 | -3.3% | 3.3% | -17.0% | 0.9% | 3.98µM*
COc1c(O)cc2c(c1O)C1OC(CO)C(O)[C@H](O)[C@H]1OC2=O (some centres undefined) | · | · | 7.94µM* | · | ·
SMILES | Epigenetic mod | HBB splice mod | Peg3 imprint | IkB signaling | CRE-bla Fsk
COc1ccc(C(C)=O)cc1COC(=O)c1c(C)noc1C | 0.0% | -3.0% | -13.4% | 2.3% | ?
CCC(=O)Nc1cc(-c2nn(C)c(=O)c3ccccc23)ccc1N1CCCCC1 | 13.3%[20.6 µM] | · | · | · | ·
CCC1CCc2c(sc(NC(=O)c3ccoc3C)c2C(N)=O)C1 (centres undefined) | -2.6% | -1.6% | -17.2% | -0.2% | 10µM*
CCOC(=O)CC(=O)CSc1ccc2nnc(-c3cccc(F)c3)n2n1 | -0.3% | 7.7% | -16.9% | -0.8% | ?
CCOc1ccccc1-n1nnc(-c2nc(-c3ccccc3C)no2)c1C | · | · | 13.4%[10.9 µM] | -2.0% | ·
Nc1c(C(=O)NC2CCCC2)c2nc3ccccc3nc2n1N | 4.3% | 4.1%[0.369 µM] | 3.5% | ? | 12.6µM*
CCc1nc(N)c(C#N)c(-c2cccn2C)c1C | 0.0% | -4.6%[57.5 µM] | -10.9% | -1.7% | 12.6µM*
CCOC(=O)N1CCC(NC(=O)c2cccc3c2C(=O)N(c2ccc(OC)cc2)C3)CC1 | -1.6% | 0.2% | -26.1% | -2.7% | 5.01µM*
COC(=O)c1ccc(OCC2c3cc(OC)c(OC)cc3CCN2C(=O)c2ccco2)cc1 (centres undefined) | 0.0% | 5.5%[0.369 µM] | 7.8% | ? | 1.58µM*
CCNc1ncc2nc(-c3ccc(F)cc3)c(=O)n(C[C@H]3CCCO3)c2n1 | -2.7%[9.22 µM] | -0.2% | 0.4% | -8.1%[11.4 µM] | 2.51µM*
N#Cc1c(NC(=O)CSc2n[nH]c(Cc3ccccc3)n2)oc(-c2ccccc2)c1-c1ccccc1 | 0.0% | -0.1% | -20.5% | ? | ?
CCOC(=O)N1CCC(NC(=O)c2cc3c(-c4ccc(OC)c(OC)c4)nn(C)c3s2)CC1 | 2.1% | 0.1% | 26.3% | -1.8% | ?
CCN(C)c1ccc(/C=N\n2nnnc2N)cc1 | 1.2% | -2.7% | -53.8% | -2.0% | 7.94µM*
Cc1nc2ccc(NC(=O)N3CCOCC3)cc2s1 | 2.1% | -0.2% | 13.9% | -1.0% | -1.5%
COCCOC(=O)c1[nH]c2c(c1C)C(=O)CC(c1cc(OC)ccc1OC)C2 (centres undefined) | · | -0.9% | -14.0% | -1.4% | ?
Cc1cc(C)n(-c2nc3ccccc3c3nc(C)nn23)n1 | · | -0.9% | -4.9% | 0.7% | 10µM*
CCOC(=O)NCCc1c(C)nc2c(c(C)nn2C(C)(C)C)c1C | 5.3% | -3.2% | -26.9% | ? | 5.01µM*
Cn1nc(-c2ccc(Cl)cc2)c2cc(C(=O)NCC3CCCO3)sc21 (centres undefined) | · | -0.7% | -17.6% | ? | 5.01µM*
CCn1c2ccccc2c2nnc(SCC(=O)NC(CC(C)C)C(=O)OC)nc21 (centres undefined) | -2.2% | 2.1% | -9.6% | 0.1% | 7.94µM*
CCCOCCOC(=O)c1[nH]c2c(c1C)C(=O)CC(c1cc(OC)ccc1OC)C2 (centres undefined) | -1.9% | 1.8% | -27.5% | ? | 2.51µM*
Cc1nnc(SCC(=O)Nc2sccc2C(N)=O)n1Cc1ccccc1 | -0.1% | -0.3% | 0.8% | 0.5% | ?
COc1ccc(OC)c(NC(=O)CSc2cn(CC(=O)N3CCCCCC3)c3ccccc23)c1 | · | · | -17.3%[10.9 µM] | ? | ·
Cc1ccccc1Nc1nnc(-c2ccc(C)c(S(=O)(=O)N3CCCCC3)c2)c2ccccc12 | · | · | -17.3%[10.9 µM] | 2.6% | ·
COc1ccc(OC)c(C2CC(=O)c3c([nH]c(C(=O)OC4CCC(C)CC4)c3C)C2)c1 (centres undefined) | · | · | -6.9%[10.9 µM] | -2.9% | ·
O=C(c1cccs1)N1CCCc2cc(NS(=O)(=O)c3ccc(Br)cc3)ccc21 | · | · | -13.2%[10.9 µM] | ? | ·
O=C(Nc1ccc(Br)cc1)c1cc(S(=O)(=O)N2CCc3ccccc32)ccc1F | · | · | -15.5%[10.9 µM] | ? | ·
